PubChem BioAssay AID463173 (ICCB-Longwood Screening Facility, Harvard Medical School, 2010)
Screen size: about 52,000 compounds; about 1,700 (3.3%) were called active. Rule as the data show it: active = survival mostly below about 52% (no sharp cut-off); inactive = mostly above about 56%. For the sample, actives were picked, then their nearest neighbours and some compounds at random.

Tested on: Wild type
Assay: S. aureus survival, RN4220 and DeltatarO strains – OD600, teichoic acid synthesis inhibitors, primary screen (AID 463173)
Settings: S. aureus RN4220 wild type/DeltatarO growth, OD600, 18 h, active compounds read low, screened at 18.75 µg/mL (by protocol)

Row | Compound | survival
1 | Cc1ccc(CSc2nc3ccsc3c(=O)n2CCC(C)C)cc1 | -6% (active)
2 | COc1ccc(/C=C/C(=O)Nc2ccc(Cl)c(Cl)c2)cc1 | 80% (inactive)
3 | COc1ccccc1CNc1nccn(-c2ccc(F)cc2)c1=O | 76% (inactive)
4 | CCCCN(C(=O)CCn1c(=O)oc2ccccc21)c1ccccc1 | 71% (inactive)
5 | COc1ccc(CNC(=O)c2cnn(-c3ccc(OC)cc3)c2C2CCN(C(=O)OC(C)(C)C)CC2)cc1 | 76% (inactive)
6 | Cc1cc(C)cc(NC(=O)Cc2c(C(=O)O)c(C)cn2C)c1 | 47% (inactive)
7 | Cc1ccccc1NS(=O)(=O)c1ccc2c(c1)NC(=O)CCS2 | 57% (inactive)
8 | Cc1cc(C)cc(-n2c(SCC(=O)N3CCc4ccccc43)nc3c([nH]c4ccccc43)c2=O)c1 | 14% (active)
9 | Cc1cc(C)cc(NC(=O)Cn2nnc(C(=O)NCc3ccccc3Cl)c2N)c1 | 77% (inactive)
10 | Cc1cccc(NC(=O)c2c(NC(=O)c3ccccc3)sc3c2CCC3)c1 | 80% (inactive)
11 | CCN(CCCNC(=O)c1cc2c(Cl)nc3ccccc3c2s1)Cc1ccccc1 | 96% (inactive)
12 | O=C(CSc1nnc(-c2ccccc2Cl)o1)N1CCCc2ccccc21 | 35% (inactive)
13 | Cc1cccc(Cn2c(SCc3ccc(C(=O)NCc4cccs4)cc3)nc3ccncc32)c1 | 84% (inactive)
14 | CCOC(=O)C1CCN(S(=O)(=O)c2cc3c4c(c2)C(C)C(=O)N4CCC3)CC1 (stereo unspecified) | 88% (inactive)
15 | CCNC(=O)c1cnc2c(-c3ccccc3)c(C)nn2c1C | 0% (active)
16 | O=C(CCC(=O)N1CC2CCCN2c2ccccc21)NCc1ccc(F)cc1 (stereo unspecified) | -2% (active)
17 | CCN1CCN(C(c2ccc(OC)cc2)c2c(O)cc(C)n(Cc3ccco3)c2=O)CC1 (stereo unspecified) | 71% (inactive)
18 | CCC(C(=O)NCc1ccccc1Cl)n1c(=O)c2cccn2c2ccccc21 (stereo unspecified) | 76% (inactive)
19 | CC(=O)Nc1ccc(C(=O)Nc2ccc3c(c2)N(C2CCCC2)C(=O)c2ccccc2S3)cc1 | -6% (active)
20 | Cc1ccc(S(=O)(=O)Nc2cc3c(cc2N2CCOCC2)n(C)c(=O)n3C)cc1 | 80% (inactive)
21 | Cc1oc2ncnc(N3CCOCC3)c2c1C(=O)NCc1ccc(Cl)cc1 | 73% (inactive)
22 | CC(=O)N1CCCc2cc(S(=O)(=O)N3CCCC(C(=O)Nc4ccc(C)c(F)c4)C3)ccc21 (stereo unspecified) | 73% (inactive)
23 | COC(=O)c1c(SC)nc2ccccc2c1OCc1ccc(C)cc1 | 75% (inactive)
24 | COc1ccc(Cl)cc1NC(=O)c1cnc(SC)nc1-c1ccccc1 | 22% (inactive)

Row | Compound | survival
25 | Fc1cccc(-c2cc3nc4c(c(NCCCN5CCOCC5)n3n2)CCCC4)c1 | 103% (inactive)
26 | CCN1CCN(c2ncc3c(n2)CCN(Cc2ccccc2C)C3)CC1 | -3% (active)
27 | O=C(Nc1ccccc1)c1cccc(N2CCCC2=O)c1 | 110% (inactive)
28 | COC(=O)c1c(NC(=O)CCCOc2cccc(C)c2)sc2c1CCC2 | 12% (active)
29 | CCOc1ccc(-c2ncccc2O)cc1 | 106% (inactive)
30 | CCCCn1c(Cc2ccccc2)nnc1SCC(=O)NC | 104% (inactive)
31 | CCOc1ccc(OCC)c(NC(=O)c2csc3c2CCCC3)c1 | -1% (active)
32 | CCCn1c(COc2cccc(C)c2)nc2ccccc21 | 25% (active)
33 | CCN(CC)CCNC(=O)c1ccc2c(c1)NC(=O)C(CS(=O)(=O)Cc1cccc(Br)c1)N2 (stereo unspecified) | 134% (inactive)
34 | Cc1ccccc1OC(=O)c1cc(-c2ccc3c(c2)OCCO3)on1 | -6% (active)
35 | O=C(NCCc1ccc(Cl)cc1)c1ccc(CS(=O)(=O)Cc2ccccc2F)o1 | -3% (active)
36 | CC1CCN(S(=O)(=O)c2ccc3c(c2)oc(=O)n3CC(=O)N2CCCCC2)CC1 | 76% (inactive)
37 | CCOc1ccc(-c2cn3c(n2)sc2cc(C(=O)NCCCN4CCCCCC4)ccc23)cc1 | -1% (active)
38 | COc1ccc(-c2cn3nc(N4CCCC(C(=O)Nc5ccccc5OC)C4)sc3n2)cc1 (stereo unspecified) | 135% (inactive)
39 | O=C(NCc1ccccc1Br)c1ccc(-n2cnc3cccnc32)cc1 | 152% (inactive)
40 | COCCn1c(SCC(=O)c2c[nH]c3ccccc23)nc2cc(C(=O)NCC(C)C)ccc2c1=O | 73% (inactive)
41 | CCc1ccc(NC(=O)CC2C(=O)N(c3cccc(C)c3)C(=O)N2CCC(C)C)cc1 (stereo unspecified) | 72% (inactive)
42 | Cc1ccc(S(=O)(=O)C(CNC(=O)c2ccc(F)c(F)c2)c2ccco2)cc1 (stereo unspecified) | -6% (active)
43 | O=C(C1CCN(c2nc3ccccc3[nH]2)CC1)N1CCN(c2ccccc2)CC1 | 85% (inactive)
44 | Cc1cccc(-c2nc(SCc3ccc(Br)cc3)n3[nH]c(=O)cc3n2)c1 | 83% (inactive)
45 | COc1ccc(-c2noc(CCC(=O)N(C)c3ccccc3C)n2)cc1 | 71% (inactive)
46 | Cc1cc(C(=O)O)c2c(=O)n(C)c(=O)n(C)c2n1 | 81% (inactive)
47 | CCc1nn2c(=O)c(S(=O)(=O)Nc3ccc(Br)cc3F)c(C)nc2s1 | 61% (inactive)
48 | CCOC(=O)C1CCC(CN(Cc2ccc(Cl)cc2)S(=O)(=O)c2cc(Cl)cc(Cl)c2)CC1 (stereo unspecified) | 59% (inactive)

Row | Compound | survival
49 | CCn1c(=O)c2cc(C(=O)NCCCN3CCN(C)CC3)sc2c2ccccc21 | 124% (inactive)
50 | CC(=O)N1CCc2cc(S(=O)(=O)C(C)CC(=O)Nc3ccc(Br)c(C)c3)ccc21 (stereo unspecified) | -6% (active)
51 | Cc1ccc(C(=O)c2oc3ccccc3c2NC(=O)Cc2ccccc2)cc1 | 53% (inactive)
52 | CCCCC(=O)N1c2ccccc2C(C)(c2ccccc2)CC1(C)C (stereo unspecified) | -2% (active)
53 | Cc1ccc(-n2c(SCC(=O)O)nc3sc4c(c3c2=O)CCCC4)cc1 | 73% (inactive)
54 | Cc1ccccc1Nc1c(-c2cccnc2)nc2ccc(Cl)cn12 | 81% (inactive)
55 | CC1CCN(c2nc3nonc3nc2Nc2ccc(F)cc2)CC1 | 103% (inactive)
56 | Cc1cccc(Nc2nc3nonc3nc2Nc2cccc(C)c2C)c1C | 102% (inactive)
57 | CCS(=O)(=O)NCCc1sc2nc(-c3ccc(OC)cc3)nn2c1C | 71% (inactive)
58 | Cc1ccc(F)cc1NC(=O)Cn1c(C)cc(C)c(C#N)c1=O | 131% (inactive)
59 | CCOC(=O)c1ccn(-c2nc(-c3cccc(OC)c3)cc(C(F)(F)F)n2)n1 | 48% (inactive)
60 | O=C(Nc1cccc(C(F)(F)F)c1)c1cc(-c2ccc(Cl)cc2)on1 | 83% (inactive)
61 | CN(C)C(=O)c1c(NC(=O)c2ccccc2F)sc2c1CCCC2 | 82% (inactive)
62 | CCOc1ccc(NC(=O)c2sc3nc4c(c(-c5ccc(OC)cc5)c3c2N)C(=O)CC(C)(C)C4)cc1 | 69% (inactive)
63 | CC(C)Oc1ccc(CNS(=O)(=O)c2cnc(N)nc2)cc1 | 111% (inactive)
64 | CCOc1cccc(CC(=O)N2CCc3c([nH]c4ccccc34)C2c2ccccc2)c1OCC (stereo unspecified) | 81% (inactive)
65 | C#CCn1c(COc2ccccc2C)nc2ccccc21 | 115% (inactive)
66 | COc1ccc(CC(=O)NCc2ccc3c(c2)CCN3C(=O)c2cccc(C)c2)cc1 | -6% (active)
67 | Cc1cc(C)nc(N2CCC(C(=O)Nc3nnc(C(C)C)s3)CC2)n1 | 107% (inactive)
68 | Cc1ccc(C)c(CNC(=O)c2ccc3c(c2)nc2n3CCOC2)c1 | 63% (inactive)
69 | O=C(Nc1c(C(=O)Nc2ccc(F)cc2)oc2ccccc12)c1ccccc1F | 30% (inactive)
70 | CCOc1ccccc1N1CC(c2nc3ccccc3n2CCCCOc2cc(C)ccc2C)CC1=O (stereo unspecified) | 43% (inactive)
71 | CCn1c(SCC(=O)Nc2ccccc2C(=O)OC)nc2ccsc2c1=O | 83% (inactive)
72 | Cc1ccccc1NCc1nc2ccccc2n1CCOc1ccccc1 | -20% (active)

Row | Compound | survival
73 | COc1ccc(C(=O)NNc2ncnc3c2cnn3-c2ccc(C)cc2C)cc1 | -3% (active)
74 | CCOc1ccccc1N1CC(c2nc3ccccc3n2CCOc2ccccc2OC)CC1=O (stereo unspecified) | 107% (inactive)
75 | COc1ccc(NC(=O)CC2C(=O)N(c3ccc(C)cc3)C(=O)N2C2CCCCC2)cc1 (stereo unspecified) | 74% (inactive)
76 | Cc1cccc(NC(=O)CSc2nc3c([nH]c4ccccc43)c(=O)n2-c2ccc(F)cc2)c1C | 22% (inactive)
77 | COc1ccc(-c2ccc(NS(=O)(=O)c3cccc(Cl)c3)cc2)nn1 | 82% (inactive)
78 | Cc1cc(Cl)ccc1NS(=O)(=O)c1c(C(=O)N2CCCCCC2)c(C)n(C)c1C | 77% (inactive)
79 | CCOc1ccccc1CNC(=O)C(CC)n1nc(C)c2c(C)n(-c3ccccc3)nc2c1=O (stereo unspecified) | 88% (inactive)
80 | COC(=O)c1sc(-c2ccccc2)cc1NC(=O)c1cccc(Cl)c1 | 38% (inactive)
81 | CCOC(=O)c1nnn(C(CC)C(=O)Nc2ccc(F)cc2)c1C(=O)OCC (stereo unspecified) | 99% (inactive)
82 | CCOC(=O)c1c(NC(=O)CCCOc2ccc(Cl)cc2)sc2c1CCC2 | 20% (inactive)
83 | CC(C)(C)OC(=O)N1CCC(c2c(C(=O)NCCc3ccccc3)cnn2-c2ccc(F)cc2)CC1 | 78% (inactive)
84 | Cc1cc(C)c(NC(=O)c2cc(C)nc3c2c(C)nn3-c2cccc(F)c2)c(C)c1 | 83% (inactive)
85 | CCc1ccc(CNC(=O)CCn2nc(C)c3c(C)n(-c4ccccc4)nc3c2=O)cc1 | 65% (inactive)
86 | CC(C)c1ccc(NC(=O)CSC2=Nc3ccccc3C3=NC(CC(=O)NCc4ccc(F)cc4)C(=O)N23)cc1 (stereo unspecified) | 73% (inactive)
87 | CCOC(=O)Cc1c(C)nc2cc(-c3ccc(C(C)(C)C)cc3)nn2c1C | -2% (active)
88 | COc1ccc(-c2cc(C(F)(F)F)nc(SCCC(=O)Nc3cccc(O)c3)n2)cc1 | 80% (inactive)
89 | Cc1c(C(=O)Nc2ccc(F)c(F)c2)oc2ccc(S(=O)(=O)N(C)C3CCCCC3)cc12 | 74% (inactive)
90 | COC(=O)C1=C(C)N(C(C)C)C(=O)C1(NC(=O)c1ccc(C(C)(C)C)cc1)C(F)(F)F (stereo unspecified) | 65% (inactive)
91 | Cn1c(CNc2cccc(C(F)(F)F)c2)n[nH]c1=S | 111% (inactive)
92 | C=CCN1C=C/C(=C\C=C(C#N)C#N)c2ccccc21 | 102% (inactive)
93 | O=C(Nc1ccccc1)N(Cc1c[nH]c2ccccc12)C1CCCCCC1 | 48% (inactive)
94 | CCOc1cc(C(=O)N2CC(=O)Nc3ccc(F)cc3C2c2ccccc2)cc(OCC)c1OCC (stereo unspecified) | 75% (inactive)
95 | CCOC(=O)c1[nH]c(C)c(CCC(=O)NCc2cccc(C)c2)c1C | 105% (inactive)
96 | CCCCOc1ccc(Cn2c(=O)oc3ccc(C)cc32)cc1 | 58% (inactive)
